# Records with an inconclusive call do not appear. Where a call stands in place of a potency, no number is given. Activity calls are given as the source filed them. The call rests on the fitted dose curve; in most records, active means well fitted inhibition curve with a large enough effect; inconclusive means small, poorly fitted or top-dose-only effect; inactive means flat fitted curve, though single readings scatter.
# Target: Glutathione peroxidase 1 (Homo sapiens) (UniProt P07203)
# Experiment: Primary qHTS Assay for Inhibitors of Recombinant Selenoprotein Glutathione Peroxidase 1 (GPX1) (AID 1845191); further: nearly all actives have a fitted effect of over 65% in size
# Conditions: recombinant GPX1, GR-coupled NADPH fluorescence, 15 min; series mostly up to 48.8 µM
# In short: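 GPX1 10 nM, GR 100 nM, GSH 1 mM, NADPH 0.5 mM, CHP 0.5 mM (final). 30-min cpd preincubation, RT. Ex340/Em450 read t=0, t=15 min.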
# Chain of Glutathione peroxidase 1 (Homo sapiens) (P07203 whole entry, looked up): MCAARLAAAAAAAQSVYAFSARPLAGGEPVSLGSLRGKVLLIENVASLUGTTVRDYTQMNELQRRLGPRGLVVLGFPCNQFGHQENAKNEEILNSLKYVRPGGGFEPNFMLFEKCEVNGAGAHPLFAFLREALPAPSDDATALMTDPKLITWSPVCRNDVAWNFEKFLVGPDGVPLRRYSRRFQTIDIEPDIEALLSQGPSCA
row,Structure (SMILES),Potency
1,C[C@H](N)CN1CCc2ccc(Br)cc21,inactive
2,C[N+]1(C)CCN(c2ccccc2)CC1,inactive
3,C[C@H]1C2Cc3ccc(O)cc3[C@@]1(C)CCN2CC1CC1,inactive
4,C[N+]1(C)CCc2cc3c(cc2[C@H]1[C@@H]1OC(=O)c2c1ccc1c2OCO1)OCO3,inactive
5,CC(C)(C)c1o[nH]c(=O)c1CC(N)C(=O)O (stereo not given),inactive
6,O=c1ccc2[nH]cc(C3=CCNCC3)c2[nH]1,inactive
7,CC(=O)NBr,inactive
8,CCCN(CCC)[C@H]1CCc2c(F)ccc(O)c2C1,inactive
9,CC1(C(=O)O)C2CCC(O2)C1(C)C(=O)O (stereo not given),inactive
10,C[N+]1(C)CCOC(O)(c2ccc(-c3ccc(C4(O)C[N+](C)(C)CCO4)cc3)cc2)C1 (stereo not given),inactive
11,C[N+](C)(C)CCOC(=O)CBr,inactive
12,CN1CC[C@@]2(C)c3cc(OC(=O)Nc4ccccc4)ccc3N(C)[C@@H]12,inactive
13,CC(N)[C@H](O)c1ccc(O)c(O)c1 (stereo not given in full),inactive
14,CP(=O)(O)C1=CCNCC1,inactive
15,Cc1[nH]c2ccc(O)cc2c1CCN,inactive
16,NCCCP(=O)(O)O,inactive
17,C[N+](C)(C)CC#CCOC(=O)Nc1cccc(Cl)c1,inactive
18,COc1ccc(OC)c(C(O)C(C)N)c1 (stereo not given),inactive
19,C=CCN1CCC23c4c5ccc(O)c4O[C@H]2C(=O)CC[C@@]3(O)C1C5 (stereo not given in full),inactive
20,Nc1ccc(CCN2CCN(c3cccc(C(F)(F)F)c3)CC2)cc1,inactive

row,Structure (SMILES),Potency
1,NCC(CP(=O)(O)O)c1ccc(Cl)cc1 (stereo not given),inactive
2,NC(=O)COc1c(F)cc(SCCNS(=O)(=O)c2ccccc2)cc1F,inactive
3,Cc1o[nH]c(=O)c1CC(N)C(=O)O (stereo not given),inactive
4,N[C@@H](Cn1oc(=O)[nH]c1=O)C(=O)O,inactive
5,c1ccc2c(c1)[I+]c1ccccc1-2,inactive
6,CCOC(=O)c1ncn2c1[C@@H]1CCCN1C(=O)c1cc(OC)ccc1-2,inactive
7,CC(N)Cc1c[nH]c2ccc(OCc3cccs3)cc12 (stereo not given),inactive
8,NCCc1c[nH]c2ccc(C(N)=O)cc12,inactive
9,O=[N+]([O-])/C=C/c1ccc2c(c1)OCO2,inactive
10,CCCN(CCC)[C@@H]1CCc2cccc(O)c2C1,inactive
11,c1ccc2c(N3CCNCC3)cccc2c1,inactive
12,CCN1C[C@@]2(COC)C3[C@@H](OC)C4[C@@H]1C3([C@@H]1C[C@]3(O)[C@H](OC(=O)c5ccccc5)[C@@H]1[C@]4(OC(C)=O)[C@@H](O)[C@@H]3OC)[C@H](OC)C[C@H]2O,inactive
13,Cc1cc([C@@H]2CCCN2C)on1,inactive
14,NC(CCCCCP(=O)(O)O)C(=O)O (stereo not given),inactive
15,O=C1/C(=C/c2ccccc2)C[C@@]2(O)[C@H]3Cc4ccc(O)c5c4[C@@]2(CCN3CC2CC2)[C@H]1O5,inactive
16,C=CCN1C[C@@H](C)N([C@H](c2ccc(C(=O)N(CC)CC)cc2)c2cccc(OC)c2)C[C@@H]1C,inactive
17,O=C(NC1CN2CCC1CC2)c1cc2ccoc2cn1 (stereo not given),inactive
18,OCc1cnc[nH]1,inactive
19,CC(=O)OCC1=C(C(=O)O)N2C(=O)[C@@H](NC(=O)CCC[C@@H](N)C(=O)O)[C@H]2SC1,inactive
20,CCCCCCCCCCCCCC(=O)O[C@@H]1[C@@H](C)[C@@]2(O)[C@@H](C=C(CO)C[C@@]3(O)C(=O)C(C)=C[C@@H]23)C2C(C)(C)[C@@]21OC(C)=O (stereo not given in full),inactive

# — PubChem BioAssay (NCATS)
